# System: PPARg:RXRa DBDmut IVT, anti-RXR (DBD mutation: RXRa K156A/R161A, NR concentration 270 nM, RXRa partner concentration 90 nM)
# Experiment: PBM binding z-score (relative to random genomic background probes); higher = stronger binding; sequences stand for … in GC…GCGATTGACAGCGTAGAATGAAGG
# Procedure, shortened: (§1)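 Each nuclear receptor dimer, without ligand, was incubated for 1 h on custom Agilent 4×180K protein-binding microarrays. Binding was detected with antibodies against each partner (one per run), and scanned fluorescence was regression-normalized. The binding z-scores are referenced to random human genomic background probes.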
row,Sequence,PBM binding z-score
1,CCAACTAGGTCAGAACAGGACAGTGAAGGATGAT,6.64
2,CATACAGGGTCAGCTAGGCCAGAGAAGGGACGGC,1.21
3,TGAATGACGTTATAAGATCAGGGAACGTTGCAAA,-1.22
4,ATCTCTCGGTAACCAAGTTCAGTGAATGCCGAAC,-0.264
5,CCTAGCAGGCCAATCTGGGTCACCCAAGGCTTGA,3.64
6,GCTTGTCGATCAAGGTTAAGAAAGACTAAGCTAA,-0.33
7,ATATGTAGGTTAAGGGTCACTCAGGTTGGTTCGC,7.97
8,GCTGCTAGGTTAGGTTGGTCAGCTAACGGGTACG,1
9,ATCGAAAGGTCGACGAGGTGAGTGTACACCGTTT,1.06
10,CAAACTAGGTCACGAAAGGTCAAGGTCGAATGAC,8.73
11,TAGCCTAGGTCAGATGGGGCCAGTATACGCTATA,1.03
12,ATCGCAAGGTCGTGAGGTGAGTATACAGAAAGGC,-0.158
13,TAGCATAGGTCATGGGCCAGTATACCACGCGAAC,0.625
14,TCTGCTAGGTCAGCTGGTCAGCTAACGAGCTGCC,2.65
15,GCTGTTAGGTCAGGTTGGTCAGCTAACGGGTACG,2.26
16,TCGGCTAGGTCAGTTGGTCAGCTAACGAGCTGCC,1.62
17,CCCATTAGTTGACCATAAGGGCAACCGAAGCTCG,-0.253
18,TAGCTTAGGTCATTGGGCCAGTATAGTACGCATC,2.21
19,CCTTACGGGGCACTGACAGGTTATAGCATTTGGA,1.49
20,TCGAGTAGGTTACCGATGGGGCATTCAGCTTTCT,3.39

row,Sequence,PBM binding z-score
1,TCTATTAGTTGATTAGGGCATCCGAAACAGCGGA,2.14
2,TCTGCTAGGTCGGTTGGTCAGCTAACGAGCTGCC,0.68
3,CGAACTAGGTCAGAACATGACAGTGAAGGATGAT,6.77
4,TTACCAAGGTGAGCCGAGGTCGTTGATCCAACTC,1.46
5,CAAACTAGGTCACCGGAAGGTCAACGTCCGCATG,8.78
6,CCTACTGGGCCACGAAAAGTCATTGATTCAGTGA,5.95
7,AATACAGGGTCATCGTAGACCAGAGTACGCACAG,3.19
8,CCTTACGGGTCACTCCAGGCTATAGCATCGGAGT,2.55
9,CCACACAGGTGAAAGGTAACTCAGTCTGGTACGC,2.15
10,TCCGACAGGTGAAGGTAACTCAGGTACGCAGTCG,1.51
11,ATCGATAGGTCGACGAGGTGAGTATACACCGTTT,-0.138
12,TAGCCTAGGTCATGCAGGCCAGTATAGTGTCGGC,1.84
13,CGTCCAACGTCAGAGAGGTCAGTGAATGCCGAGT,0.129
14,CCCTACGGGTCACTGACAGGTTATAGCATTTGGA,0.759
15,AGAATGAGGTTACCAAACATCAGGGAAACGCTTG,4
16,CCTACTGGGCCATTCAGAGGTGATTGATCATATG,3.85
17,CCTACCAGGCCAGGGTCACTCAAGCATTTCGCTT,-0.315
18,CGAACTAGGTCATCCAGGACAATGAATACATTGA,7.89
19,ACTAGTTGGTGAGCTGAGGTCACACACAATTCGG,0.913
20,CGTCCAAGCTCAAAGGTCAGTGAAGAGATGACGG,0.0789

# System: PPARg:RXRa IVT, anti-PPARg (NR concentration 270 nM, RXRa partner concentration 90 nM)
# Experiment: as above
# Procedure, shortened: as §1
row,Sequence,PBM binding z-score
1,CCAACTAGGTCAGAACAGGACAGTGAAGGATGAT,6.66
2,CATACAGGGTCAGCTAGGCCAGAGAAGGGACGGC,2.58
3,TGAATGACGTTATAAGATCAGGGAACGTTGCAAA,-0.257
4,ATCTCTCGGTAACCAAGTTCAGTGAATGCCGAAC,0.594
5,CCTAGCAGGCCAATCTGGGTCACCCAAGGCTTGA,4.92
6,GCTTGTCGATCAAGGTTAAGAAAGACTAAGCTAA,0.582
7,ATATGTAGGTTAAGGGTCACTCAGGTTGGTTCGC,8.15
8,GCTGCTAGGTTAGGTTGGTCAGCTAACGGGTACG,0.292
9,ATCGAAAGGTCGACGAGGTGAGTGTACACCGTTT,2.45
10,CAAACTAGGTCACGAAAGGTCAAGGTCGAATGAC,9.06
11,TAGCCTAGGTCAGATGGGGCCAGTATACGCTATA,1.7
12,ATCGCAAGGTCGTGAGGTGAGTATACAGAAAGGC,1.26
13,TAGCATAGGTCATGGGCCAGTATACCACGCGAAC,2.53
14,TCTGCTAGGTCAGCTGGTCAGCTAACGAGCTGCC,2.82
15,GCTGTTAGGTCAGGTTGGTCAGCTAACGGGTACG,1.9
16,TCGGCTAGGTCAGTTGGTCAGCTAACGAGCTGCC,1.9
17,CCCATTAGTTGACCATAAGGGCAACCGAAGCTCG,0.593
18,TAGCTTAGGTCATTGGGCCAGTATAGTACGCATC,3.15
19,CCTTACGGGGCACTGACAGGTTATAGCATTTGGA,0.641
20,TCGAGTAGGTTACCGATGGGGCATTCAGCTTTCT,2.48

row,Sequence,PBM binding z-score
1,TCTATTAGTTGATTAGGGCATCCGAAACAGCGGA,1.16
2,TCTGCTAGGTCGGTTGGTCAGCTAACGAGCTGCC,0.822
3,CGAACTAGGTCAGAACATGACAGTGAAGGATGAT,7.31
4,TTACCAAGGTGAGCCGAGGTCGTTGATCCAACTC,2.45
5,CAAACTAGGTCACCGGAAGGTCAACGTCCGCATG,8.78
6,CCTACTGGGCCACGAAAAGTCATTGATTCAGTGA,5.51
7,AATACAGGGTCATCGTAGACCAGAGTACGCACAG,4.37
8,CCTTACGGGTCACTCCAGGCTATAGCATCGGAGT,3.11
9,CCACACAGGTGAAAGGTAACTCAGTCTGGTACGC,3.2
10,TCCGACAGGTGAAGGTAACTCAGGTACGCAGTCG,1.05
11,ATCGATAGGTCGACGAGGTGAGTATACACCGTTT,0.962
12,TAGCCTAGGTCATGCAGGCCAGTATAGTGTCGGC,2.9
13,CGTCCAACGTCAGAGAGGTCAGTGAATGCCGAGT,0.706
14,CCCTACGGGTCACTGACAGGTTATAGCATTTGGA,2.29
15,AGAATGAGGTTACCAAACATCAGGGAAACGCTTG,3.04
16,CCTACTGGGCCATTCAGAGGTGATTGATCATATG,3.8
17,CCTACCAGGCCAGGGTCACTCAAGCATTTCGCTT,1.13
18,CGAACTAGGTCATCCAGGACAATGAATACATTGA,8.42
19,ACTAGTTGGTGAGCTGAGGTCACACACAATTCGG,1.97
20,CGTCCAAGCTCAAAGGTCAGTGAAGAGATGACGG,1.7
